In PMC10726135, “HNF4α isoforms regulate the circadian balance between carbohydrate and lipid metabolism in the liver”:
Whole data set: some 18,000 sequences, median “log2 normalized intensity” near 0.39, cut for the highest 2% near 6.6. This is one part of a sample in which the highest values are shown more often than they occur.

The sequences below were run against T1, HNF4alpha2 (COS-7 nuclear extract) (Homo sapiens, UniProt P41235 1-474) (assay: protein-binding microarray; COS-7 nuclear extract on double-stranded Agilent 4x180k PBM; binding buffer, salt, pH and temperature not given in the material; high values mean tight binding). Conditions: chain copies: 2; label: 3' end of strand 1 on the slide; dsDNA, one strand shown.
T1 sequence: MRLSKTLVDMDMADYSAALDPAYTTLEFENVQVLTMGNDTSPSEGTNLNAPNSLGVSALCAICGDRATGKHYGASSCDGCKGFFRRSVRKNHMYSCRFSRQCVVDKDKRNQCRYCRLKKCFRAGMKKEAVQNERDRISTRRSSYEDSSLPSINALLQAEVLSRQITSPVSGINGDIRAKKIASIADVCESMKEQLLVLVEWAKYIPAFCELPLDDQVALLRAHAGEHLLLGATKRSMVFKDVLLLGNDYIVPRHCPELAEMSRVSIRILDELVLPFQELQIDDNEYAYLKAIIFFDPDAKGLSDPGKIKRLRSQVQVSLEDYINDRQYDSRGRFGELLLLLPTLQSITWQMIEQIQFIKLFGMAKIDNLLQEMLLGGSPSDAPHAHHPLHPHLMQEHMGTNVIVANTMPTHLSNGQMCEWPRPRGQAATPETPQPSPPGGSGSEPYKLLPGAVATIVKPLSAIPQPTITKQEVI
Outline: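 A human HNF4α isoform was expressed in COS-7 cells by transient CaPO4 transfection, and nuclear extracts were prepared. These were applied to a custom Agilent SurePrint G3 4x180k array carrying ~44,000 test sequences in quadruplicate as double-stranded ~60-nt oligonucleotides, and an Agilent G2565CA scanner imaged bound HNF4α at 2-µm resolution. The background-corrected, normalized gProcessedSignal from Agilent software was used as the binding signal.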

Sequence	binding signal [log2 normalized intensity]
TGCCTGCAGGAGAGAGCAAAGTCCACGCATGCCTAGGGAGATTAGAGTATCGGTCGA	6.29
CTTCAAAGGTCGTGTGCTTATCACATCTATGCCTAGGGAGATTAGAGTATCGGTCGA	1.12
AGTTTGGTGGACTTTGGCCGTGAAGCCGTCGCCTAGGGAGATTAGAGTATCGGTCGA	6.2
TGCTTCTTGGCCTCTTTGTTTACACTGTGAGCCTAGGGAGATTAGAGTATCGGTCGA	1.53
CCTCGAGGCAACCTTTGACCTGGTACTATGGCCTAGGGAGATTAGAGTATCGGTCGA	6.02
TGACCTTGCAGTGGCAAGGCAAAAGAGACAGCCTAGGGAGATTAGAGTATCGGTCGA	1.17
ACCCTTTGAGTCCTTCATGGCTACCCTTCAGCCTAGGGAGATTAGAGTATCGGTCGA	0.859
TCAGCCTTAACTCAAAAGGCCAAAGTCCAAGCCTAGGGAGATTAGAGTATCGGTCGA	8.38
AATGATTGCATAATCTGGCTCCAAAGTCTAGCCTAGGGAGATTAGAGTATCGGTCGA	2.2
TGTCTTCTGACCTTTGGCAATATCTCCCAGGCCTAGGGAGATTAGAGTATCGGTCGA	3.48
TTTATGACCTTTGACTGCAGAAGATAAGAAGCCTAGGGAGATTAGAGTATCGGTCGA	3.94
TTTGAAGCAAAGCCTTTGAGCAGATGGAAGGCCTAGGGAGATTAGAGTATCGGTCGA	0.0298
CCTGCATATCCTGACTGCTGACCTTTAAGCGCCTAGGGAGATTAGAGTATCGGTCGA	4.85
CCCGCCTTTGACACAGGCGACCTTCGCTCGGCCTAGGGAGATTAGAGTATCGGTCGA	5.17
TTTTCCACCCTCCCCTCCCCCTCCTCCCCTGCCTAGGGAGATTAGAGTATCGGTCGA	7.13
ACGTCAGAACTGTCCTTTAACCTCCCTGCAGCCTAGGGAGATTAGAGTATCGGTCGA	1.99
CTAGGAAACTGACCTTTGCTCATGACTATTGCCTAGGGAGATTAGAGTATCGGTCGA	5.53
GAGTCTGTTGTCTAACATTTTTGACCTTCAGCCTAGGGAGATTAGAGTATCGGTCGA	4.09
CTCTGCAGAGGCTTCCTCTTTGGTGCAAAGGCCTAGGGAGATTAGAGTATCGGTCGA	-0.855

Sequence	binding signal [log2 normalized intensity]
AGTCATGTCTTCATGCTTTCAGCCTCTCTGGCCTAGGGAGATTAGAGTATCGGTCGA	0.358
CTCAAGTGACCTTTGACCTCTGGCCTTTGCGCCTAGGGAGATTAGAGTATCGGTCGA	10.2
TTCTCTGTGACCTTTGGAAGGTGGGGGAGGGCCTAGGGAGATTAGAGTATCGGTCGA	4.13
ACAGGAGATCAGATGGGGTGAACTTTGGACGCCTAGGGAGATTAGAGTATCGGTCGA	8.41
TCTTCCTAGGCAATCCCATGACCTTTGTACGCCTAGGGAGATTAGAGTATCGGTCGA	8.78
CCTTGCACTATTGACCCAGTGAAACAACACGCCTAGGGAGATTAGAGTATCGGTCGA	1.65
TCACTGTAACCTTTGCCCCCCAAGTTGAAGGCCTAGGGAGATTAGAGTATCGGTCGA	6.72
CCCAAGATGGATTGGGTCCACACATTCCTAGCCTAGGGAGATTAGAGTATCGGTCGA	-0.811
CTAAAAACATTGTGGAGCTCATGTAAGGTCGCCTAGGGAGATTAGAGTATCGGTCGA	1.62
TGCCTCTTTTCTGCTTTTGGAATTTGACCTGCCTAGGGAGATTAGAGTATCGGTCGA	7.84
TGGGTATGTCTGTAGGTAAGCACAAAGTACGCCTAGGGAGATTAGAGTATCGGTCGA	1.92
GTGGACTTTGTCCTGTGGGCTGTAAAAATCGCCTAGGGAGATTAGAGTATCGGTCGA	5.03
ACAAATGAGGGGACAAAGTTCGTGGAAAGTGCCTAGGGAGATTAGAGTATCGGTCGA	2.91
CTTTGACACAGGCGACCTTCGCTCGGCTCGGCCTAGGGAGATTAGAGTATCGGTCGA	3.46
CGAGTCAAGGGTCAATCCTCTCTTTGGAATGCCTAGGGAGATTAGAGTATCGGTCGA	2.31
CCTCCTGCCCTATGTCCTCCAGCTCTTGGGGCCTAGGGAGATTAGAGTATCGGTCGA	1.53
TATCTGGTTCAAAGGTCATTTCTGCTTGCAGCCTAGGGAGATTAGAGTATCGGTCGA	5.75
ATCTAAGCTGGACTTTGAACTTCATGTGTGGCCTAGGGAGATTAGAGTATCGGTCGA	7.91
GGGCCCAGGGTTCTCTGTGACCTTTGGAAGGCCTAGGGAGATTAGAGTATCGGTCGA	8.2

Sequence	binding signal [log2 normalized intensity]
GGGGGCAAGGTACACCATCTATGAGCTCAAGCCTAGGGAGATTAGAGTATCGGTCGA	1.28
CCATACCTCTTGCGTGTTATCTATGGAACAGCCTAGGGAGATTAGAGTATCGGTCGA	1.5
TCAGATGAGACTTTGGACTTTTGAACTAAGGCCTAGGGAGATTAGAGTATCGGTCGA	6.42
ACACTTGCCCTTTGCCCTCACTGGTAGAAGGCCTAGGGAGATTAGAGTATCGGTCGA	5.09
TCAAATATTTGGATAATGTGCCCTTTGTACGCCTAGGGAGATTAGAGTATCGGTCGA	6.6
AGACCCTTATCAGTAGTTCTCCTTTCTGCCGCCTAGGGAGATTAGAGTATCGGTCGA	1.39
GGTGGACTTTGTAGCTCAAACAGTCTAAAAGCCTAGGGAGATTAGAGTATCGGTCGA	2.3
GCAGAATCAAAGGTCAAAATATCTGATCGAGCCTAGGGAGATTAGAGTATCGGTCGA	3.32
TTTCATTCCACTGACTTGCAACCTTTGCCCGCCTAGGGAGATTAGAGTATCGGTCGA	6.76
AGAGCCTAGTTCATTGCAATTACTCAATAAGCCTAGGGAGATTAGAGTATCGGTCGA	-0.91
TGGTGGGGAATGCTAGGACTCATTCTCCCCGCCTAGGGAGATTAGAGTATCGGTCGA	0.442
ATGGAGCTGGAGGGCAAAGGTCAGAGGCTGGCCTAGGGAGATTAGAGTATCGGTCGA	6.39
GGACCGCAGGGGGCTCCCGGACCCTGACTCGCCTAGGGAGATTAGAGTATCGGTCGA	0.458
AGAAAGACATGTTTCTAACTGCCCGCATTCGCCTAGGGAGATTAGAGTATCGGTCGA	0.246
CTTGGCTGTGCTGCCCTTTGCCCTTTGGGAGCCTAGGGAGATTAGAGTATCGGTCGA	7.11
CGCCGGGCGCCGCTCTGAGTGACCTTTCACGCCTAGGGAGATTAGAGTATCGGTCGA	4.57
GGAGAAGTTTTATGGCAGGGTCGGAATGTCGCCTAGGGAGATTAGAGTATCGGTCGA	1.55
AGCAGCCTCAGTGGCTCACAAATGGAGTTTGCCTAGGGAGATTAGAGTATCGGTCGA	0.801
